Among the data in PubChem BioAssay (NCI) are growth values, retold here.

Assay in all cases: NCI-60 one-dose screen, 48 h (100 = growth as untreated, 0 = no growth, -100 = all killed)
Common to all, as to conditions: 10 µM

Assay [1] deals with T-47D breast.
In assay [2] the test system is BT-549 breast.
Assay [3] concerns MDA-MB-435 melanoma.
Assay [4] concerns SW-620 colon.
Assay [5] concerns MCF7 breast.
Assay [6] deals with HCT-116 colon.
The test system of assay [7] is HCC-2998 colon.
The subject of assay [8] is KM12 colon.

Molecules are shown by their SMILES. The panel holds about 83,000 compounds, 20% with a hit somewhere; the sample as a whole holds those more often.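 Activity criterion: percent growth below 10, measured after cells in 96-well plates were exposed to a single compound concentration for 48 hours.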 Unmarked numbers belong to inactive results. Activity calls are given as the source filed them.

As to `O=C1c2c(c(=O)[nH]c3ccccc23)CCN1Cc1ccccc1`, the growth in assay [1] is 86.1%; in assay [2], 87.1%; in assay [3], 110%; in assay [4] it was 105%; in assay [5] it was 97.5%; in assay [6], 94.8%. In addition, the growth in assay [7] is 111%; in assay [8], 114%.
For `CN1CCc2c(sc3nc4n(-c5ccc(Cl)cc5)cnn4c(=O)c23)C1`, the growth in assay [1] is 91.8%; in assay [2], 93.4%; in assay [3] it was 102%; in assay [4], 110%; in assay [5] it was 70.6%; in assay [6], 98%. Moreover, the results for the growth in assay [7] and in assay [8] were 104% and 103%, respectively.
For `C=CCn1c(SCC(=O)Nc2ccc(C(=O)/C=C/c3ccc(Cl)cc3)cc2)nnc1-c1cc(-c2ccccc2)nc2ccccc12`, the growth in assay [1] was 84.6%; in assay [2] it was 64.2%; in assay [3] it was 77.9%; in assay [4], 5.4% (active); in assay [5] it was 12.2%; in assay [6] it was -22.9% (active). In addition, the results for the growth in assay [7] and in assay [8] were 87.4% and 76.5%, respectively.
For the compound `Cc1nn(-c2ccc(-c3ccc(OC(F)(F)F)cc3)cc2)c2nc(Cc3ccccc3)nc(N)c12`, the growth in assay [1] is 49%; in assay [2] it was 99.4%; in assay [3], 83.5%; in assay [4] it was 54.4%; in assay [5], 73.8%; in assay [6], 36.3%. Besides, the growth in assay [7] is 77.2%; in assay [8], 79.6%.
Consider `CCCCCCCCCCCCCCCCCC[n+]1ccc2c(C)c3c(c(C)c2c1)c1cc(O)ccc1n3CC`, for which the growth in assay [1] is 23.5%; in assay [2], -11% (active); in assay [3] it was -53.4% (active); in assay [4] it was 13.3%; in assay [5], 28.3%; in assay [6], 7.88% (active). Besides, the growth in assay [7] is 31.5%; in assay [8] it was 10.8%.
`NS(=O)(=O)Oc1ccc2c(ccn2C(=O)C23CC4CC(CC(C4)C2)C3)c1`: the growth in assay [1] was 112%; in assay [2], 105%; in assay [3], 106%; in assay [4], 103%; in assay [5] it was 120%; in assay [6] it was 102%. In addition, the growth in assay [7] is 101%; in assay [8] it was 107%.
In the case of `COc1ccc(/C=C/c2nnc(/C=C/c3ccc(OC)c(OC)c3)o2)cc1OC`, the growth in assay [1] is 19.5%; in assay [2], 25.5%; in assay [3], 10.4%; in assay [4], 18.1%; in assay [5], 22.8%; in assay [6] it was 4.83% (active). Also, the growth is 54.9% in assay [7] and 33.7% in assay [8].
On to `COc1cc(-c2nn(-c3cccc(NC(=O)CCN4CCN(Cc5ccccc5)CC4)c3)cc2-c2ccncc2)ccc1Cl`, for which the growth in assay [1] is 29.7%; in assay [2] it was 42.7%; in assay [3], -38.3% (active); in assay [4] it was 2.77% (active); in assay [5] it was 0.805% (active); in assay [6] it was 1.3% (active). The growth in assay [7] was -12.8% (active); in assay [8] it was 9.7% (active).
Turning to `CCn1c(SC/C(=N/O)c2ccccc2)nnc1-c1ccccc1`, the growth is 120% in assay [1]; 115% in assay [2]; 105% in assay [3]; 98.7% in assay [4]; 112% in assay [5]; 101% in assay [6]. For the same compound, the values for the growth in assay [7] and in assay [8] were 96.6% and 110%, respectively.
Turning to `C#C[C@]1(O)CCC2C3CCc4cc(OC5CCCC5)ccc4C3CC[C@@]21C` (stereo partly drawn), the growth is 84% in assay [1]; 105% in assay [2]; 94.8% in assay [3]; 53.4% in assay [4]; 74.3% in assay [5]; 68.6% in assay [6]. Moreover, the growth in assay [7] was 74.1%; in assay [8], 34.1%.
In the case of `O=C(O)c1cc([N+](=O)[O-])ccc1Oc1ccccc1`, the growth in assay [1] was 106%; in assay [2], 92.7%; in assay [3], 94.1%; in assay [4], 96.1%; in assay [5] it was 99.3%; in assay [6], 102%. In addition, the values for the growth in assay [7] and in assay [8] were 105% and 98.2%, respectively.
For `CCOC(=O)c1cc(C(=O)c2ccc(F)cc2F)n2ccccc12`, the growth is 76.3% in assay [1]; 88.5% in assay [2]; 106% in assay [3]; 94.5% in assay [4]; 94.1% in assay [5]; 92.5% in assay [6]. Moreover, the growth was 101% in assay [7] and 96.1% in assay [8].
On to `O=S(=O)(Oc1ccc(-c2ccc3sccc3c2)cc1)c1ccccc1`, for which the growth in assay [1] is 102%; in assay [2], 101%; in assay [3] it was 97.5%; in assay [4] it was 100%; in assay [5] it was 77.5%; in assay [6] it was 105%. The values for the growth in assay [7] and in assay [8] were 93.4% and 110%, respectively.
Regarding `Fc1ccc2[nH]cc(-c3nc(-c4ccsc4)cs3)c2c1`, the growth in assay [1] was 57%; in assay [2], 96.9%; in assay [3], 105%; in assay [4] it was 94.8%; in assay [5], 65.9%; in assay [6], 91.5%. The growth in assay [7] was 105%; in assay [8], 101%.
Consider `C[C@@H](O)[C@H]1C(=O)N2C(C(=O)O)=C(SC3CN[C@H](C(=O)N(C)C)C3)[C@H](C)[C@H]12` (stereo partly drawn), for which the growth in assay [1] is 98.2%; in assay [2], 105%; in assay [3] it was 101%; in assay [4] it was 99.4%; in assay [5] it was 101%; in assay [6] it was 104%. The growth was 106% in assay [7] and 108% in assay [8].
As to `CCOC(=O)c1sc2ncnc(Nc3ccc(NC(=O)Nc4ccc(Cl)cc4)cc3)c2c1C`, the growth in assay [1] was 45.4%; in assay [2] it was 61.8%; in assay [3], 59.4%; in assay [4], 63.7%; in assay [5], 52.1%; in assay [6], 17%. For the same compound, the growth is 90.3% in assay [7] and 55.3% in assay [8].
